A short description of assay [1]: APR_HepG2_NuclearSize_72hr: Apredica 72-hour HepG2 Assay for Nuclear Size (AID 2282925). Conditions: high-content imaging, actives raise or lower the signal. The method, boiled down:
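HepG2 cells dosed 72 h at 0.39–200 uM (10 concentrations, duplicate) in 0.5% v/v DMSO final. Fixed, Hoechst 33342-stained nuclei imaged; nuclear diameter measured by automated image analysis. Bidirectional fit versus DMSO.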

The nature of assay [2]: ATG_CRE_CIS: Attagene CIS-FACTORIAL HepG2 Assay for human cAMP Responsive Element (CRE) binding protein 3 (AID 2282926). As to conditions: HepG2 CRE cis-reporter, Attagene multiplexed mRNA; actives raise or lower the signal. In outline:
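Endogenous CRE-binding activity in HepG2 is reported through a cis-regulated transfected reporter. Following a day of exposure, mRNA levels are determined by reverse transcription PCR and fluorescent fragment analysis; fits run in both directions versus DMSO.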

In assay [3] the target is CCAAT/enhancer-binding protein beta (Homo sapiens) (UniProt P17676). In words: ATG_C_EBP_CIS: Attagene CIS-FACTORIAL HepG2 Assay for human CCAAT/Enhancer Binding Protein (C/EBP) beta (AID 2282927). Conditions: HepG2 Attagene cis-factorial transcription factor reporter; actives raise or lower the signal. The method, boiled down:
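HepG2, transient MRTU transfection, 24 h treatment. RT-PCR plus CE fluorescence; DMSO negative control, bidirectional fit.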

Assay [4] in a line: ATG_CMV_CIS: Attagene CIS-FACTORIAL HepG2 Assay for human CMV (Internal Marker) (AID 2282928).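 Note: endpoint acts as a background internal control marker rather than a target.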 Conditions: HepG2 CMV promoter reporter, transcription factor profiling; actives raise or lower the signal. The method, boiled down:
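HepG2 cells transiently transfected with multiple cis-regulated reporter units; 24 h compound exposure. Reporter mRNA quantified by RT-PCR, 6-FAM primer-extension labeling, HpaI digestion and capillary electrophoresis; bidirectional fitting against DMSO baseline.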

The nature of assay [5]: ATG_DR4_LXR_CIS: Attagene CIS-FACTORIAL HepG2 Assay for human Liver X Receptor (LXR), DR4 submotif (AID 2282929). As to conditions: HepG2 Attagene DR4 cis-reporter, mRNA transcription; actives raise or lower the signal. In outline: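 Readout: reporter transcript fluorescence after RT-PCR and capillary electrophoresis, fitted bidirectionally against DMSO controls. Human HepG2 liver cells carried transiently transfected multiplexed reporter constructs; endogenous transcription factor activity measured 24 h post-dosing.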

Assay [6] deals with Aryl hydrocarbon receptor (Homo sapiens) (UniProt P35869). Description: ATG_Ahr_CIS: Attagene CIS-FACTORIAL HepG2 Assay for human Aryl Hydrocarbon Receptor (Ahr) (AID 2282930). Conditions: HepG2 AhR cis-factorial reporter transcription; actives raise or lower the signal. The method, boiled down: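 Endogenous factor activity is tracked through cis-promoter reporter units transfected into HepG2 cells. Transcript levels at 24 h are read by fluorescent RT-PCR and capillary electrophoresis, with activity in either direction scored relative to DMSO.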
Chain of Aryl hydrocarbon receptor (Homo sapiens) (P35869 whole entry, looked up): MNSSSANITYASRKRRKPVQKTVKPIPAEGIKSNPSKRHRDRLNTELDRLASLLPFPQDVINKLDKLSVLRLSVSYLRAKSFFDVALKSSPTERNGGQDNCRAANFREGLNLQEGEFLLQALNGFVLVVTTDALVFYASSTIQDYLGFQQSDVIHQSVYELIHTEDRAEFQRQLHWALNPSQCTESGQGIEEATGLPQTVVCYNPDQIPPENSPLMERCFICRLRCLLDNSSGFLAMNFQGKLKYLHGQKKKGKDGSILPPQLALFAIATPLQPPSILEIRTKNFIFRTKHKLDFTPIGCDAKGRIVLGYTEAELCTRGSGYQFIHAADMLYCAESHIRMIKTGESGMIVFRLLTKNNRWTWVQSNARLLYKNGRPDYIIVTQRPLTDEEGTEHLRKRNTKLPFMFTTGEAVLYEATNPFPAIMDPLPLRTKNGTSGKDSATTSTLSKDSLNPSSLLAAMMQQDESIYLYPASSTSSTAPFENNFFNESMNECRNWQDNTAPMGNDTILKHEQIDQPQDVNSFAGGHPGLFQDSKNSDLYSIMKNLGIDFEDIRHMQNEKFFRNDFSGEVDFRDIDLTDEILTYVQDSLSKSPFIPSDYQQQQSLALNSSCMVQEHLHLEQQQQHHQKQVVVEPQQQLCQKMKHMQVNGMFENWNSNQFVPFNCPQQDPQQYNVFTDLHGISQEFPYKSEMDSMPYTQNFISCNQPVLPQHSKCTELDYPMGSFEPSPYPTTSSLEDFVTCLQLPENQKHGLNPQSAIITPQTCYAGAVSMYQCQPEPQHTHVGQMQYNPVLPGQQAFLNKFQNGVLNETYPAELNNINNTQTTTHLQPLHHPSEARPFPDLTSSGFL

Assay [7] in a line: ATG_AP_2_CIS: Attagene CIS-FACTORIAL HepG2 Assay for human Activator Protein 2 (AP-2) (AID 2282932). As to conditions: HepG2 AP-2 cis-reporter, Attagene transcription factor profiling; actives raise or lower the signal. In outline: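 Multiplexed mRNA reporter assay in HepG2: cis-regulated units report endogenous factor activity after 24 h treatment. Fluorescence from capillary electrophoresis of RT-PCR products gives the signal, with DMSO as baseline.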

The nature of assay [8]: ATG_BRE_CIS: Attagene CIS-FACTORIAL HepG2 Assay for human Bone Morphogenetic Protein (BMP) Response Element (BRE) (AID 2282933). As to conditions: HepG2 BMP response element reporter, Attagene transcription factor profiling; actives raise or lower the signal. In outline:
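HepG2 cells transiently transfected with multiplexed cis-element reporter units were dosed with chemical for 24 h. Reporter mRNA was measured by RT-PCR with fluorescent labelling, HpaI digestion and capillary electrophoresis; bidirectional fitting relative to DMSO.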

Assay [9] concerns the target Retinoic acid receptor alpha (Homo sapiens) (UniProt P10276). In words: ATG_DR5_RAR_CIS: Attagene CIS-FACTORIAL HepG2 Assay for human Retinoic Acid Receptor Alpha (RARE), DR5 submotif (AID 2282934).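 For AC50: reporter responds to endogenous RAR alpha beta and gamma in HepG2 not RARA alone.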 Conditions: HepG2 Attagene cis-factorial RARE DR5 reporter, mRNA; actives raise or lower the signal. In outline: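 After 24 h of chemical exposure, transiently transfected HepG2 cells were lysed for total RNA; the DR5-regulated reporter transcript was quantified via RT-PCR and capillary electrophoresis, with activity fitted bidirectionally against DMSO.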

The target of assay [10] is Transcription factor E2F1 (Homo sapiens) (UniProt Q01094). In words: ATG_E2F_CIS: Attagene CIS-FACTORIAL HepG2 Assay for human E2F Transcription Factor 1 (AID 2282935). Conditions: HepG2 Attagene cis-reporter, E2F reporter RNA transcripts; actives raise or lower the signal. In outline:
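Measures reporter transcript levels via RT-PCR with capillary electrophoresis detection in HepG2 cells harboring cis-regulated reporter units; 24 h post-dose; bidirectional curve fitting with DMSO as baseline.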

Assay [11] in a line: ATG_E_Box_CIS: Attagene CIS-FACTORIAL HepG2 Assay for human Enhancer Box (E-box) (AID 2282936). As to conditions: HepG2 E-box cis-reporter transcription, actives raise or lower the signal. In outline:
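First, HepG2 cells receive multiple cis-regulated reporter constructs by transient transfection. Next, chemicals are applied for 24 h. Finally, reporter mRNA is quantified via RT-PCR and capillary electrophoresis, with DMSO as baseline.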

A short description of assay [12]: ATG_M_61_CIS: Attagene CIS-FACTORIAL HepG2 Assay for M61 Transcription Factor (Internal Marker) (AID 2282937). Conditions: HepG2 Attagene CIS-FACTORIAL M61 internal marker reporter; actives raise or lower the signal. In outline:
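Readout: fluorescent reporter mRNA fragments resolved by capillary electrophoresis after RT-PCR. Transiently transfected human HepG2 cells carried MRTU constructs reporting endogenous TF activity; 24 h chemical exposure; gain or loss of signal fitted relative to DMSO.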

The nature of assay [13]: ATG_M_19_CIS: Attagene CIS-FACTORIAL HepG2 Assay for M19 Transcription Factor (Internal Marker) (AID 2282939). Conditions: HepG2 Attagene CIS-FACTORIAL M19 internal marker reporter; actives raise or lower the signal. In outline: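 HepG2 cells transiently transfected with cis-regulated multiple reporter transcription units were dosed for 24 h; reporter mRNA was quantified by RT-PCR, 6-FAM primer-extension labelling, HpaI digestion and capillary electrophoresis, with bidirectional fitting against DMSO baseline.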

Assay [14] in a line: ATG_ERE_CIS: Attagene CIS-FACTORIAL HepG2 Assay for Estrogen Response Element (ERE) (AID 2282940). As to conditions: HepG2 ERE cis-reporter, Attagene RNA transcript; actives raise or lower the signal. In outline: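 HepG2 cells transiently transfected with cis-promoter-driven multiplexed reporter transcription units report endogenous TF activity. After 24 h compound exposure, reporter mRNA is quantified by RT-PCR with capillary electrophoresis fluorescence; bidirectional fitting versus DMSO baseline.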

Assay [15] is described as follows: ATG_Ets_CIS: Attagene CIS-FACTORIAL HepG2 Assay for human Erythroblast Transformation Specific (ETS) (AID 2282941). As to conditions: HepG2 ETS cis-reporter transcription, actives raise or lower the signal. In outline: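 HepG2 cells transiently transfected with cis-promoter reporter transcription units were dosed for 24 h; reporter mRNA was measured by RT-PCR, 6-FAM primer extension, HpaI digestion and capillary electrophoresis, with bidirectional fitting against DMSO baseline.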

The target of assay [16] is Hepatocyte nuclear factor 3-beta (Homo sapiens) (UniProt Q9Y261). In words: ATG_FoxA2_CIS: Attagene CIS-FACTORIAL HepG2 Assay for human Forkhead box A2 (FOXA2) (AID 2282942). Conditions: HepG2 cis-reporter transcription factor activity, 24 h; actives raise or lower the signal. The method, boiled down: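 Readout: fluorescent reporter transcripts resolved by capillary electrophoresis after RT-PCR. Transiently transfected HepG2, 24 h compound exposure, endogenous TF activity at cis promoter elements. Gain or loss of signal fitted relative to DMSO.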
Chain of Hepatocyte nuclear factor 3-beta (Homo sapiens) (Q9Y261 whole entry, looked up): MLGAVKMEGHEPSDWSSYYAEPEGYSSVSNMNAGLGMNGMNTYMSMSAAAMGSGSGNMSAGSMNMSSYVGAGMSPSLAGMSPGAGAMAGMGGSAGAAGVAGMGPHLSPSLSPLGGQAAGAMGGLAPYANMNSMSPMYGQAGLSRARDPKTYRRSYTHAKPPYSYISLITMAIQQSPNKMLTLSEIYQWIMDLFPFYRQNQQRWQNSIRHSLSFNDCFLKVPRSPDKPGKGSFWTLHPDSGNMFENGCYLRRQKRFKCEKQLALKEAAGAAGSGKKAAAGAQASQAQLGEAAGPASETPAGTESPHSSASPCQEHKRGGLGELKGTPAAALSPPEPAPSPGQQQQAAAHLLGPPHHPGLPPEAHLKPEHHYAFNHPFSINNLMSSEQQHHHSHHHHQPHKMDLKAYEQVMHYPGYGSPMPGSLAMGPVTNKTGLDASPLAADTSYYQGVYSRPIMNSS

The nature of assay [17]: ATG_FoxO_CIS: Attagene CIS-FACTORIAL HepG2 Assay for human Forkhead box O (FoxO) (AID 2282943). Conditions: HepG2 Attagene cis-reporter, FoxO element, mRNA; actives raise or lower the signal. The method, boiled down:
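Transfected HepG2 reporter cells exposed to test chemical for 24 h; reporter RNA measured by reverse transcription, PCR and fluorescent capillary electrophoresis; curves fitted for increases and decreases against DMSO.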

Assay [18] is described as follows: ATG_GATA_CIS: Attagene CIS-FACTORIAL HepG2 Assay for human GATA Binding Protein (AID 2282944). Conditions: HepG2 GATA cis-element reporter, Attagene multiplex mRNA; actives raise or lower the signal. In outline:
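HepG2 cells transiently transfected with multiplexed cis-element reporter units reflecting endogenous transcription factor activity; reporter mRNA measured after 24 h dosing by RT-PCR, 6-FAM labeling, HpaI digestion and capillary electrophoresis. Bidirectional fitting versus DMSO baseline.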

Assay [19] in a line: ATG_AP_1_CIS: Attagene CIS-FACTORIAL HepG2 Assay for human Activator Protein 1 (AP-1) (AID 2282931). As to conditions: HepG2 Attagene cis-factorial AP-1 reporter mRNA; actives raise or lower the signal. In outline: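 Reporter transcripts were measured 24 h after dosing by RT-PCR and capillary electrophoresis of fluorescent fragments. Cells: HepG2 carrying transfected cis-regulated reporter constructs reading endogenous factor activity. Gain or loss fitted against DMSO.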

Assay [20] in a line: ATG_EGR_CIS: Attagene CIS-FACTORIAL HepG2 Assay for human Early Growth Response 1 (EGR1) (AID 2282938). Conditions: HepG2 Attagene CIS-FACTORIAL EGR reporter mRNA; actives raise or lower the signal. The method, boiled down: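 Read-out: fluorescent reporter-mRNA fragments resolved by capillary electrophoresis after RT-PCR, 24 h post-dose in transiently transfected HepG2. Endogenous transcription-factor activity reported via cis-element-regulated reporter units; gain or loss fitted relative to DMSO.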

Calls of active or inactive are those of the source. Rule for the calls: active = hit-call score of the fitted dose curve at least 0.9, where 1 is the maximum; inactive = score below 0.9.

Chain of Retinoic acid receptor alpha (Homo sapiens) (P10276 whole entry, looked up): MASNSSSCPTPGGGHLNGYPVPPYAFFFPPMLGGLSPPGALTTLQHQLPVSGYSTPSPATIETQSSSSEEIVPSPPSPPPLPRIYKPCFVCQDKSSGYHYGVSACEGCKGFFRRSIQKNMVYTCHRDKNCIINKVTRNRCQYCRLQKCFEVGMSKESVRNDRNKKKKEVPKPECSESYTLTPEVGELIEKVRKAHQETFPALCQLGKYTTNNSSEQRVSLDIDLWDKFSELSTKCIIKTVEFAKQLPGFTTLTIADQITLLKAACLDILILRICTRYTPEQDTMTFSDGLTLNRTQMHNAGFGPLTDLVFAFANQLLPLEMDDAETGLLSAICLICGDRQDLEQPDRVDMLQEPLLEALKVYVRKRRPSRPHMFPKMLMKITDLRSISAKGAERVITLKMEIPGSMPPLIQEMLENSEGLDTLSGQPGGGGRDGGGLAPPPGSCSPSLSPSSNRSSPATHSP
Chain of Transcription factor E2F1 (Homo sapiens) (Q01094 whole entry, looked up): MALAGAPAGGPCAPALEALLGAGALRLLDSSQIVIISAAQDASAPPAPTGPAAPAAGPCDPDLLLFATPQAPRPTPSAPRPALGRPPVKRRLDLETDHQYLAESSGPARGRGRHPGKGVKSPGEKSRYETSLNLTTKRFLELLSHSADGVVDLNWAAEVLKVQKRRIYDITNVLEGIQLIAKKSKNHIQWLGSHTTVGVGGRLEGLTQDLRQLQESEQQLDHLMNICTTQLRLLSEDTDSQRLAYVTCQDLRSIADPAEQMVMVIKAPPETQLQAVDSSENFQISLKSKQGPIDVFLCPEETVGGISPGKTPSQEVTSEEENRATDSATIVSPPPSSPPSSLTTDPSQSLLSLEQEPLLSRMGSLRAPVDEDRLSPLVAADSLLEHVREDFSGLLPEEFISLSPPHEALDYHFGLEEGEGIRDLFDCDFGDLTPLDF
Chain of CCAAT/enhancer-binding protein beta (Homo sapiens) (P17676 whole entry, looked up): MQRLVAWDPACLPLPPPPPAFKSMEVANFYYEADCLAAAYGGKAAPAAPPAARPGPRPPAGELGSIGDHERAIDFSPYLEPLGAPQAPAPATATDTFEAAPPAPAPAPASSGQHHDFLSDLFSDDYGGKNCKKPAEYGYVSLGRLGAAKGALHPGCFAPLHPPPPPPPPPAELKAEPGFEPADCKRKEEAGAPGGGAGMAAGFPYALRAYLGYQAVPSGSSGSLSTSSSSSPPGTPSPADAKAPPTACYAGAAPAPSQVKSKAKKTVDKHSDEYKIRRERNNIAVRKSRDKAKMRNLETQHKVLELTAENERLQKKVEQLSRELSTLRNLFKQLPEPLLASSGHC

Take `CCOC(=O)C(C)Oc1ccc(Oc2cnc3cc(Cl)ccc3n2)cc1` (stereo not drawn): the molecule was called inactive in assay [1], in assay [2], in [3], in assay [4], in assay [5] and in [6]. Further, the molecule was classed as inactive in assay [7], in assay [8], in [9], in assay [10], in assay [11] and in [12]. The molecule was called inactive in assay [13], in [14], in assay [15], in [16] and in assay [17].

`CCSC(=O)N(CC(C)C)CC(C)C`: the outcome in assay [1], in [2], in assay [3], in [4], in assay [5] and in assay [6] was inactive. Moreover, the molecule was classed as inactive in [7], in [8], in [9], in assay [10], in assay [11] and in assay [12]. Also, the molecule was classed as inactive in assay [13], in [14], in assay [15], in assay [16], in assay [17] and in assay [18].

As for `Oc1ccc(C(c2ccc(O)cc2)C(Cl)(Cl)Cl)cc1`, the molecule was classed as inactive in assay [1], in [2], in assay [3], in assay [4], in assay [5] and in [6]. In addition, the molecule was classed as inactive in assay [19], in assay [7], in [8], in assay [10], in [11] and in assay [12]. For the same molecule, the molecule was called inactive in [13], in [15], in assay [16], in assay [17] and in assay [18].

Broadly, the AC50 is the concentration at which the activity in the assay is half-maximal. Take `O=C(c1ccc(O)cc1O)c1ccc(O)cc1O`: the molecule was called inactive in [1], in [2], in assay [3], in [5], in assay [6] and in assay [7]. Also, the molecule was called inactive in assay [8], in assay [9], in assay [10], in assay [11], in assay [12] and in [20]. The result in assay [13], in assay [15], in [16] and in [17] was inactive. Besides, the values for the AC50 in assay [4] and in [14] were 80.5 µM (active) [middle of 4 runs] and 843 nM (active) [middle of 4 runs], respectively.

Take `CCNc1nc(N)nc(Cl)n1`: the molecule was classed as inactive in assay [1], in [2], in [3], in [4], in assay [5] and in assay [7]. Further, the outcome in assay [8], in assay [9], in assay [10], in assay [11], in assay [12] and in assay [13] was inactive. In addition, the molecule was called inactive in assay [15], in assay [16] and in [17].

Regarding `COC(=O)CSc1cc(N=c2sc(=O)n3n2CCCC3)c(F)cc1Cl`, the outcome in assay [1], in [2], in assay [3], in assay [4], in [5] and in assay [6] was inactive. The molecule was classed as inactive in assay [7], in assay [8], in [10], in [11], in assay [12] and in assay [20]. In addition, the molecule was called inactive in assay [13], in [15], in assay [16] and in assay [17].

With `Cc1nn(C)c(Oc2ccccc2)c1C=NOCc1ccc(C(=O)OC(C)(C)C)cc1`, the outcome in assay [1], in assay [5], in assay [6], in [7], in [10] and in [11] was inactive. The outcome in assay [12], in [13], in assay [14], in [15], in assay [16] and in assay [17] was inactive. Also, the AC50 was 40.5 nM (active) in [2]; 50.5 nM (active) in [3]; 21.8 nM (active) in assay [4]; 40.9 nM (active) in [8]; 30.3 nM (active) in assay [9].

For the origin of these results see PubChem BioAssay (EPA / NIEHS).
